# Results published in PubChem BioAssay (Tox21).
# Inconclusive results are not listed. The source made the active and inactive calls. The call rests on the fitted dose curve; in most records, active means well fitted activation curve with a large enough effect in the signal ratio in the repeat runs (not every such curve was filed as active); inconclusive means weak or mixed curves; inactive means flat fitted curve, though single readings scatter; the % refers to the signal ratio.
# Assay: qHTS assay to identify small molecule agonists of the TGF-beta/Smad signaling pathway (AID 1346859)
# Details: SBE-bla HEK293T, TGF-beta/Smad beta-lactamase reporter, 5 h; series mostly up to 76.8 µM; activation: at the top concentration
# Text: U.S. Tox21 Program National Center for Advancing Translational Sciences [NCATS] NIH Chemical Genomics Center [NCGC] U.S. Environmental Protection Agency [EPA] National Institutes of Environmental Health Sciences [NIEHS] National Toxicology Program [NTP] U.S. Food and Drug Administration [FDA] Tox21 Assay Overview: Transforming growth factor beta (TGF-beta) superfamily consists of a large number of structurally related dimeric proteins that act as hormones or local mediators in regulating a wide range of biological functions. This superfamily includes TGF-betas themselves, the bone morphogenetic proteins (BMPs) and the activins. These ligands induce oligomerization of serine/threonine receptor kinases and phosphorylate the cytoplasmic signaling molecules of Smad protein family. CellSensor SBE-bla HEK 293T cell line (Life Technologies, Carlsbad, CA), responsive to TGF-beta was used to screen Tox21 10K compound library for identification of agonists/antagonists of the Smad signaling pathway. This cell line contains a beta-lactamase reporter gene under control of the Smad binding element (SBE) stably integrated into HEK 293T cells.
# Tox21 Assay Protocol Summary: SBE-bla HEK 293T cells were dispensed at 4,000/well in 6 uL of assay medium into black wall/clear-bottom 1536-well plates using a Multidrop Combi (ThermoFisher Scientific, Waltham, MA) dispenser. After the assay plates were incubated at 37 C and 5% CO2 for an overnight, 23 nL of compounds dissolved in DMSO, positive controls or DMSO only was transferred to the assay plate by a Pintool station (Kalypsys, San Diego, CA). The assay plates were incubated at 37 C and 5% CO2 for 5 hr. One uL of LiveBLAzer B/G FRET substrate (Life Technologies) was added using a Flying Reagent Dispenser (Aurora Discovery, San Diego, CA) and the plates were incubated at room temperature for 2 hr. Fluorescence intensity (405 nm excitation, 460 nm and 530 nm emissions) was measured using an Envision plate reader (PerkinElmer, Shelton, CT).
# On the % scale 0 is the no-effect control and ±100 the full control effect.
SMILES,outcome,activation
CN1CCc2cccc3c2[C@H]1Cc1ccc(O)c(O)c1-3,inactive,–
CCCCCCCC(=O)OCC(COC(=O)CCCCCCC)OC(=O)CCCCCCC,inactive,–
CCCc1cc(=O)[nH]c(=S)[nH]1,inactive,–
O=C1c2c(O)cccc2Cc2cccc(O)c21,inactive,–
CC(=O)C(=O)O,inactive,–
NC(=O)c1cccnc1,inactive,–
NC1CCCCC1,inactive,–
CC(=O)CC(c1ccccc1)c1c(O)c2ccccc2oc1=O (stereo not given),inactive,–
CC/C(=C(\c1ccccc1)c1ccc(OCCN(C)C)cc1)c1ccccc1,inactive,–
CCCCCCc1ccc(O)cc1O,inactive,–
CCOC(N)=O,inactive,–
O=CC(=O)c1ccccc1,–,-6.31% (inactive)
CC12CCC(CC1)C(C)(C)O2,inactive,–
COc1ccc(C(Cl)=C(c2ccc(OC)cc2)c2ccc(OC)cc2)cc1,inactive,–
Oc1ccccc1,inactive,–
CCCCC(CC)C(=O)O (stereo not given),inactive,–
Nc1c2c(nc3ccccc13)CCCC2,inactive,–
CC(C)C(=O)Nc1ccc([N+](=O)[O-])c(C(F)(F)F)c1,inactive,–
CN(C)C(=O)Nc1ccc(Cl)c(Cl)c1,inactive,–
O=C(O)c1ccccc1,inactive,–

SMILES,outcome,activation
CC(=O)CCC(=O)O,inactive,–
CCOc1ccc(NC(C)=O)cc1,inactive,–
NS(=O)(=O)c1cc2c(cc1Cl)NCNS2(=O)=O,inactive,–
C=CCc1ccc(O)c(OC)c1,inactive,–
CCN(CC)C(=O)c1cccc(C)c1,inactive,–
C1=CC2C3C=CC(C3)C2C1 (stereo not given),–,-1.79% (inactive)
CCCCC1(COC(=O)CCC(=O)O)C(=O)N(c2ccccc2)N(c2ccccc2)C1=O,inactive,–
CCN(Cc1c(F)cccc1Cl)c1c([N+](=O)[O-])cc(C(F)(F)F)cc1[N+](=O)[O-],–,-1.82% (inactive)
CS(=O)(=O)OCCCCOS(C)(=O)=O,inactive,–
Cc1ccc(S(=O)(=O)O)cc1,inactive,–
NC(CO)(CO)CO,inactive,–
OC[C@H]1O[C@H](O[C@]2(CCl)O[C@H](CCl)[C@@H](O)[C@@H]2O)[C@H](O)[C@@H](O)[C@H]1Cl,inactive,–
CC1(C)O[C@@H]2C[C@H]3[C@@H]4CCC5=CC(=O)C=C[C@]5(C)[C@@]4(F)[C@@H](O)C[C@]3(C)[C@]2(C(=O)CO)O1,inactive,–
CN(C)CCOC(C)(c1ccccc1)c1ccccn1 (stereo not given),inactive,–
F[B-](F)(F)F,inactive,–
CCCCCCCCCCCCCCCC[N+](C)(C)Cc1ccccc1,–,-1.21% [at 35.3 µM] (inactive)
Nc1ccc(S(N)(=O)=O)cc1,inactive,–
Cc1ncc([N+](=O)[O-])n1CCO,inactive,–
CCCCOC(=O)c1ccc(O)cc1,inactive,–
CNNCc1ccc(C(=O)NC(C)C)cc1,inactive,–
